PubChem BioAssay (NCI)
This is part of a sample that, as a whole, favours compounds with a hit. Of some 79,000 tested, about 15% had one in any assay. Unmarked numbers belong to inactive results. Calls of active or inactive are those of the source. Rule as the data show it: active = growth inhibition above about 70%; inactive = the rest.

Experiments:
[1] = NCI Yeast Anticancer Drug Screen. Data for the rad50 strain (AID 155);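 also: 0% = growth of vehicle-only cultures of the same strain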; details: S. cerevisiae rad50 strain growth inhibition; at 50.0 µM; active compounds read high
Summary of the method: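 Vehicle-treated cultures provide the reference for the growth inhibition reported for compound-exposed, repair-deficient yeast.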

[2] = NCI Yeast Anticancer Drug Screen. Data for the mec2-1 strain (AID 157); details: S. cerevisiae mec2-1 strain, at 50.0 µM, active compounds read high
Summary of the method: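 Vehicle-treated cultures served as reference for growth inhibition of compound-exposed mec2-1 yeast.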

[3] = NCI Yeast Anticancer Drug Screen. Data for the sgs1 mgt1 strain (AID 161);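 also: 0% = growth of cultures given vehicle only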; details: S. cerevisiae sgs1 mgt1 strain, at 50.0 µM, active compounds read high
Summary of the method: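 Genetically altered yeast, compound exposure, growth inhibition relative to vehicle.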

[4] = NCI Yeast Anticancer Drug Screen. Data for the cln2 rad14 strain (AID 165);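 also: 0% = growth equal to vehicle treated cultures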; details: S. cerevisiae cln2 rad14 strain, at 50.0 µM, active compounds read high
Summary of the method: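 Each compound was tested on cln2 rad14 yeast. Inhibition of growth was calculated against vehicle-exposed controls.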

[5] = NCI Yeast Anticancer Drug Screen. Data for the bub3 strain (AID 167); details: S. cerevisiae bub3 mutant strain, at 50.0 µM, active compounds read high
Summary of the method: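 Mutant yeast screening strain plus compound; vehicle-treated cultures serve as the 0% inhibition reference.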

[6] = NCI Yeast Anticancer Drug Screen. Data for the mlh1 rad18 strain (AID 175); details: S. cerevisiae mlh1 rad18 strain growth inhibition; at 50.0 µM; active compounds read high
Summary of the method: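 Vehicle-treated cultures served as the reference for growth inhibition in a yeast strain carrying DNA damage repair alterations exposed to each compound.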

Row | SMILES | growth inhibition [1] | growth inhibition [2] | growth inhibition [3] | growth inhibition [4] | growth inhibition [5] | growth inhibition [6]
1 | Cc1[nH]c(=O)nc(N/N=C/c2ccc(O)cc2)c1C(=O)Nc1ccc(Cl)cc1 | -17.6% | -16% | -20.6% | -3.15% | -12.6% | -25.9%
2 | C/C=C(\C)c1cc(=O)c2c(C)cc3c(c2o1)C(=O)c1c(O)c(C2CC(C)(N(C)C)C(OC(C)=O)C(C)O2)cc(C2CC(N(C)C)C(O)C(C)O2)c1C3=O (stereo not drawn) | 17% | 1.95% | 9.8% | 7.35% | 8.15% | -59.6%
3 | CCN(CC)Cc1cc(C)c(O)c(N=Nc2ccc(-c3ccc(N)c(OC)c3)cc2OC)c1C | -21.4% | 12.7% | -8.05% | -2.05% | -6.1% | -21.4%
4 | CCOc1nc(N)nc(C)c1N=Nc1ccccc1C | 18.8% | 18.1% | 5.7% | -12.5% | 12.2% | 15.7%
5 | CC(=O)Oc1cccc2cc3cc(C)cc(OC(C)=O)c3c(OC(C)=O)c12 | -7.15% | 3.8% | 2.95% | -2.95% | 6.5% | 14.7%
6 | CCOC(=O)CC(C(C)=O)C(=O)OCC (stereo not drawn) | 14.9% | 12.3% | -3.55% | -29.6% | 5.6% | -1.4%
7 | CCCCCCCCCCCCCCCSc1ccc2ccccc2c1 | -17% | 1.35% | -5.2% | -25.2% | -13.8% | -13.5%
8 | OCCCOC(c1ccccc1)(c1ccccc1)c1ccccc1 | -22.9% | -29.4% | -30.2% | 1.55% | -49.8% | -12.9%
9 | CC1OC1C(=O)C1(O)C(C)C(O)C23OC2(C(O)c2c(O)cccc2C3=O)C1O (stereo not drawn) | 6.75% | -21.8% | 8.65% | -1.1% | -0.7% | 10.3%
10 | O=C1NC(=O)c2ccccc2/C1=C/c1ccc2c(c1)OCO2 | -16.6% | -8.25% | -13.3% | -32.5% | -2.6% | -26.6%
11 | CCCCCCCCCCCCCCCCCC(=O)N/N=C/c1ccc(O)cc1 | -22.3% | -12.4% | -16.2% | -61.2% | -6.2% | 1.85%
12 | O=CCCC1CCCCC1 | 4.75% | 1.5% | -4.55% | -17.4% | 13.1% | -5.7%
13 | O=C1c2cscc2C(=O)c2c(OCc3ccccc3)ccc(OCc3ccccc3)c21 | 3.7% | 6.65% | -7.45% | -5.3% | 1.95% | 7.4%
14 | C=C=CON1CCCCC1 | -16% | 14.9% | -24.9% | -5% | -12.7% | -0.6%
15 | CCCCCCCCCCCCSSC(=S)OC(C)C | 46.7% | 37.7% | 45.5% | 16.9% | 43.6% | 44.5%
16 | COCCCNC(=O)C1=C(C)NC(C)=C(C(=O)NCCCOC)C1 | -49% | -64.2% | -10.7% | 3.6% | -11.2% | -50.6%
17 | COc1cc(C2N3CCCN2CC3)cc(OC)c1OC (stereo not drawn) | -3.75% | 0.35% | -21.6% | -3.5% | -7.75% | -2.55%
18 | N/N=C(/Cc1nc2ccc(C(=O)c3ccccc3)cc2[nH]c1=O)C(=O)Nc1ccc([N+](=O)[O-])cc1[N+](=O)[O-] | 23.4% | 13.2% | -3.6% | -47.8% | 5.2% | 15.6%
19 | Cn1c(=Nc2ccc(Cl)cc2)sc2ccccc21 | -8.65% | -31.2% | -21.4% | -36.9% | 1.2% | -21.9%

Row | SMILES | growth inhibition [1] | growth inhibition [2] | growth inhibition [3] | growth inhibition [4] | growth inhibition [5] | growth inhibition [6]
20 | CCC(=O)C(CCN(C)C)c1ccccc1 (stereo not drawn) | -10.4% | -0.85% | 9.9% | -22.6% | -11.1% | -7.9%
21 | O=C(Nc1cccc(Cl)c1)C(Br)C(Br)c1ccccc1 (stereo not drawn) | 97.8% (active) | 99.2% (active) | 99.3% (active) | 99.2% (active) | 98.5% (active) | 98.7% (active)
22 | CCOC(=O)C(Cl)(Cl)C(Cl)(OCC)C(=O)OCC (stereo not drawn) | 16.1% | 26.1% | 26.8% | -24.4% | 34.5% | 22.2%
23 | CC(O)C1CCCCN1 (stereo not drawn) | 2.6% | -1.1% | -8.85% | 10.4% | 14.2% | -0.9%
24 | OCc1ccc(F)cc1 | -6.35% | -14.6% | -7.5% | 3.25% | -10.8% | 3.45%
25 | CCOC(=O)NC(=S)Nc1nonc1-c1ccccc1 | 1.35% | 2% | 36% | -9.65% | 15.6% | 26.2%
26 | CC(=O)OCC(OC(C)=O)C(OC(C)=O)C(C=NN(C(C)=O)S(=O)(=O)c1ccc(/C=C2\NC(=O)NC2=O)cc1)OC(C)=O (stereo not drawn) | -4.6% | -30.9% | -17.9% | 14% | -17.8% | -7.15%
27 | CC(=O)OC(Cn1cncn1)(Cn1cncn1)c1ccc(Cl)cc1Cl | 43.6% | 32.5% | 58.3% | 46.8% | 39.8% | 56.7%
28 | COc1ccc(OC)c(C(N)=O)c1 | -0.1% | 13.8% | -1.25% | 0.95% | 0.85% | -2.5%
29 | N#Cc1nnn2c1nc(N)c1c(Cl)cccc12 | 0.75% | -17.1% | -4.6% | -0.05% | -11.8% | -8.35%
30 | O=C1NC(=S)S/C1=C/C=C/c1ccccc1[N+](=O)[O-] | 2.95% | 0.85% | -3.9% | -16.6% | 42.5% | -16.6%
31 | NC(=O)Nc1ccc(Cl)cc1[N+](=O)[O-] | -4.35% | -8.5% | 17.6% | -46.5% | -6.45% | -7.1%
32 | O=[N+]([O-])c1c(O)c(O)c2ccccc2c1Nc1ccccc1 | -29.9% | -5.8% | -0.3% | -62.4% | 11.7% | -1.65%
33 | CC(C)(C)CC(C)(C)NCc1ccc(Cl)cc1 | 78.6% (active) | 45% | 61.3% | 40.2% | 65.6% | 60.6%
34 | CC(=O)NC(C)CC1=CC(=O)C(C)=CC1=O (stereo not drawn) | 1.45% | -13.4% | -16.1% | -33.7% | -18.9% | -11.6%
35 | CC(=O)Nc1ccc(OC(=O)Nc2ccc(C)c(NC(=O)Oc3ccc(NC(C)=O)cc3)c2)cc1 | 6.35% | -6.95% | 6.15% | 24.5% | 17.2% | 7.25%
36 | O=C[c-]1[c-][c-][c-][c-]1.[Fe+2].[c-]1[c-][c-][cH-][c-]1 | 44% | 58.5% | 57.8% | 49% | 51.6% | 14%
37 | O=C(COc1cccc(Cl)c1)Nc1ccc(C(=O)CCl)cc1 | 23.9% | 49.5% | 35.9% | 11.8% | 47% | 44.5%
38 | Cc1cc(NS(=O)(=O)c2ccc(NC(=O)c3cccc4c(N)c5ccccc5nc34)cc2)no1 | 34.1% | 14.9% | 29.3% | 39.5% | 3.85% | 37%
